From the supplement of paper PMC3334620
In all, about 33,000 sequences were measured (“E-score (-0.5 to 0.5)”: median about -0.017, highest 2% from about 0.3 on). Many of the other results were omitted from the sample, so the highest values are more common in it than they were.

biological target: T1, Sut1 (UniProt P53032); assay: PBM E-score (8-mer binding enrichment) (E-score (-0.5 to 0.5)); higher = stronger / more preferred TF binding; settings: protein concentration: 200 nM; construct: GST-full length
T1 sequence: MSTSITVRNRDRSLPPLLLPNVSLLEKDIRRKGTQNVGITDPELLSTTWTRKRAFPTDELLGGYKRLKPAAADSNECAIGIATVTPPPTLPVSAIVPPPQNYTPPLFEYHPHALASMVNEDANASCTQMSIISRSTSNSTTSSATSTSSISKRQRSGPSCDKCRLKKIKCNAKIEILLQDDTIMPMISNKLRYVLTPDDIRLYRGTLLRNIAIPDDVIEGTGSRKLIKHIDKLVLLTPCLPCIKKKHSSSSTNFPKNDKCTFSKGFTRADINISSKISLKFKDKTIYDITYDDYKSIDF
Experimental: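 Universal 'all 10-mer' protein binding microarrays (Agilent AMADID 015681) probed with GST-tagged S. cerevisiae TFs (full-length or DBD) made by in vitro transcription/translation (PURExpress), about 100-200 nM. Bound TF was detected with fluorescent anti-GST. Each ungapped 8-mer (which stands for itself and its reverse complement) is scored by the PBM enrichment score (E-score), a modified Wilcoxon-Mann-Whitney statistic from -0.5 to +0.5, computed with the Universal PBM Analysis Suite. Scale: above 0.35 generally sequence-specific binding.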

| Sequence | PBM E-score |
| --- | --- |
| TATACGCA | 0.0114 |
| AGCTTAAC | 0.0213 |
| ATCTCCAA | 0.158 |
| CACTAACG | -0.17 |
| AATCGTTG | 0.0316 |
| CGCAACCC | 0.023 |
| GTTCCAGA | -0.0427 |
| CTAATATA | 0.225 |
| AGCCCGGA | 0.341 |
| CCTGTTTC | -0.0625 |
| ATACAAAA | 0.288 |
| GCGAGAAA | 0.0168 |
| AAAGTTCA | -0.00163 |
| ATTTTCCG | 0.4 |
| ATAGTCCG | 0.473 |
| ACTAAGTC | 0.0911 |
| CTCCGGAA | 0.442 |
| CGGACAAC | 0.309 |
| CGCCGGTC | -0.0721 |
| AGCCCGGG | 0.0766 |
| CAGACGAC | -0.213 |
| AAAATTAC | 0.237 |
| GTCGGAAC | 0.134 |
| AGGATCGG | -0.00265 |
| TATCGGAA | 0.26 |

| Sequence | PBM E-score |
| --- | --- |
| ACCAACGT | 0.00237 |
| CGAAACAC | 0.0972 |
| GTCTTAAA | 0.00721 |
| CCGGAAGG | 0.169 |
| GCACAGTA | -0.0754 |
| CAATATAC | 0.144 |
| TAATTATA | 0.349 |
| TCATACAA | 0.304 |
| ATTGTCCC | -0.108 |
| ACCATGAG | -0.166 |
| CGGACTCA | 0.429 |
| GCTCGCAA | -0.101 |
| CTACCAAC | 0.0725 |
| TATTAATA | 0.167 |
| CAATCTCG | -0.097 |
| CTCCGCCA | 0.171 |
| CGGATAAC | 0.264 |
| ATAAATTA | 0.326 |
| TCACTTCA | -0.0869 |
| CATCCGGG | -0.0527 |
| GAAACGGA | 0.284 |
| AGGATCGC | -0.214 |
| CAAGAGAA | 0.0231 |
| CCTTCACC | -0.231 |
| GCCAAGGC | -0.29 |

| Sequence | PBM E-score |
| --- | --- |
| CAATATAG | 0.1 |
| CCCGTTAG | -0.0959 |
| GGCCGGAA | 0.0761 |
| ACCCCGGT | 0.191 |
| TGAGTTAA | -0.00085 |
| CGGTACTC | -0.0748 |
| GTCTCGGA | 0.316 |
| CGTCCGGC | -0.0125 |
| AGTCCGTG | 0.431 |
| GTCATACA | 0.226 |
| AACGGAGC | 0.231 |
| CGGTGCAA | -0.00847 |
| ATCAAGAT | 0.158 |
| AGTCCGAG | 0.489 |
| CCTGCTAC | -0.0632 |
| ATACCGGG | 0.0371 |
| ATCCGCAA | -0.0823 |
| CTGAGCTC | 0.119 |
| ACCCCGAG | 0.382 |
| TAATATGA | 0.315 |
| CATGTCTC | -0.0334 |
| AAATAAAA | 0.234 |
| GAGAATGC | 0.0169 |
| GACGCAGC | -0.199 |
| AGACTCAA | -0.0327 |

| Sequence | PBM E-score |
| --- | --- |
| CATTCCGG | 0.194 |
| GCGGACCA | 0.175 |
| ATAATTAG | 0.235 |
| ATGTAGTC | 0.18 |
| GGTTCGAA | 0.14 |
| AACCCCCG | -0.193 |
| CAACCTAC | 0.0861 |
| ATCCTCAT | -0.0846 |
| TAACGGAA | 0.309 |
| AGAGTCCT | -0.114 |
| GGGAATTA | 0.143 |
| AATCTCCC | -0.268 |
| ACTCGGTG | -0.0621 |
| CCACTTTA | 0.0316 |
| TAATATAA | 0.306 |
| TATAAAAA | 0.318 |
| GACTTATA | 0.326 |
| AAGTCGGA | 0.226 |
| AGAGGCTC | -0.103 |
| AGGGAGGG | -0.158 |
| ATCCGTAC | 0.178 |
| TACCGGAA | 0.298 |
| AAATGTAT | 0.304 |
| ACAACTCT | 0.0085 |
| ACCGGAAC | 0.29 |

| Sequence | PBM E-score |
| --- | --- |
| ATATCCAA | 0.158 |
| AGTTCTCC | 0.0174 |
| AATTATAT | 0.212 |
| ATACATTA | 0.234 |
| ATATTAAA | 0.37 |
| CGGAGCCG | 0.338 |
| TCGAACAA | 0.102 |
| CTACTATA | 0.281 |
| GCTCCGTA | 0.291 |
| AGATATAG | 0.18 |
| AAGCGACC | 0.0829 |
| CTCCGGGA | 0.436 |
| AAGTCTAC | 0.004 |
| CATACTCC | 0.325 |
| CTCGTTAA | 0.1 |
| CCAGAAAC | -0.0561 |
| GCCTGTCC | -0.154 |
| GCTCAAGA | -0.148 |
| ATGAACTA | 0.216 |
| ATGTTCGG | 0.181 |
| AGAGCGGG | -0.0998 |
| ACTCATCG | 0.0167 |
| AGAGTTTA | 0.27 |
| AGGAATTC | -0.203 |
| ACAGCATG | -0.124 |

| Sequence | PBM E-score |
| --- | --- |
| AAATCCGT | 0.149 |
| ACAACTCA | 0.13 |
| CCACCCCA | -0.221 |
| AAGTCCCT | -0.131 |
| CCCCGAAC | 0.0945 |
| TACTTATA | 0.151 |
| AACCGTCA | -0.0173 |
| TAGCTATA | -0.0172 |
| GATGGTGA | -0.174 |
| ATTAAATG | 0.243 |
| TGTGGCAA | -0.0604 |
| AAATGTAA | 0.206 |
| GCGCGTCA | -0.00075 |
| TCCCCCGA | -0.141 |
| AATCGGCC | -0.109 |
| CCATCTCC | 0.256 |
| TACCACCA | 0.0245 |
| CTCGGAAG | 0.174 |
| CGGTTTAC | 0.00822 |
| CAAAATAA | 0.201 |
| CGTACTCC | 0.348 |
| ATAAAATC | 0.162 |
| CCCGATTC | 0.0897 |
| ATCCATTA | 0.076 |
| AGATATTA | 0.211 |

| Sequence | PBM E-score |
| --- | --- |
| GAACCGTA | -0.234 |
| ACCCCGGG | 0.347 |
| ACACCGGA | 0.343 |
| AACCCCGG | 0.438 |
| AACCGGAG | 0.43 |
| GTGCCGAA | 0.0728 |
| ATTCTCCG | 0.409 |
| ACGGAAGA | 0.147 |
| AGTAGTGC | -0.185 |
| GGAAATTA | 0.286 |
| GCCTAGGA | -0.122 |
| GATCGGGC | -0.0436 |
| TGGAGAAA | -0.00929 |
| TCTCCAAA | -0.0978 |
| CGGAATTA | 0.349 |
| CCTCCCTA | -0.367 |
| CGCCGGGC | 0.00809 |
| ATTTCAAA | 0.219 |
| TCAAAGGA | -0.0285 |
| ACACTTCA | 0.0715 |
| CACCGGGA | -0.0737 |
| CTCTCCGA | 0.257 |
| CTGTAATA | 0.218 |
| CCCGGACA | 0.354 |
| GAATTGTA | 0.128 |

| Sequence | PBM E-score |
| --- | --- |
| ATTGACCG | 0.0305 |
| GCTCCGAA | 0.439 |
| CCCTGGTA | -0.336 |
| GATCCGAA | 0.26 |
| AACTTTAG | 0.189 |
| AATTCCGA | 0.371 |
| GAACCGCA | 0.0646 |
| GTTTAGTA | 0.208 |
| ATTATTAG | 0.144 |
| GTCCGTTA | 0.376 |
| AAATTACT | 0.234 |
| CATATAAA | 0.15 |
| CGGACCTC | 0.411 |
| ACTGCTCC | -0.0101 |
| ATCGCAAA | 0.0837 |
| AGGTCCGC | 0.286 |
| AAAATATA | 0.267 |
| CCCGAAGA | -0.0672 |
| ATTTTCGG | 0.345 |
| CTTACTCC | 0.365 |
| CCGGAACG | 0.202 |
| TTATAAAA | 0.314 |
| GGACTTCA | 0.321 |
| GAATTATC | 0.0676 |
| AAATATGT | 0.317 |

| Sequence | PBM E-score |
| --- | --- |
| AGGCTCCC | -0.0884 |
| ACATATAC | 0.088 |
| AGATCATA | 0.155 |
| ACATATAT | 0.266 |
| ATCCCGGA | 0.328 |
| ACGCCGCT | -0.0911 |
| CCCAGCTC | 0.03 |
| GGACCGGA | 0.34 |
| CGGAGTGA | 0.451 |
| AGCAGTAA | 0.0389 |
| ATATCTCC | 0.341 |
| CGGAGAAC | 0.33 |
| CTGAGATC | -0.209 |
| CTCAGGAC | -0.127 |
| CCCAGCCG | -0.222 |
| ACGTCCGG | 0.101 |
| GAGTGATA | 0.13 |
| TCAGGACA | -0.0448 |
| ACCTTGCC | -0.0123 |
